Assays:
Conditions in all cases: concentration: 1 μM, replicates: in singlicate; n = 1
ASK2 = system: T1, ASK2
T1 construct: gene MAP3K6

AURKA = system: AURKA
AURKB = system: AURKB
AURKC = system: AURKC
AXL = system: AXL
BIKE = system: T2, BIKE
T2 construct: gene BMP2K

BLK = system: BLK
BMPR1A = system: BMPR1A
BMPR1B = system: BMPR1B
BMPR2 = system: BMPR2
BMX = system: BMX
BRAF = system: BRAF
BRK = system: T3, BRK
T3 construct: gene PTK6

BRSK1 = system: BRSK1
BRSK2 = system: BRSK2
BTK = system: BTK
BUB1 = system: BUB1
CAMK1B = system: CAMK1B
CAMK1D = system: CAMK1D
CAMK1G = system: CAMK1G
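Further: KINOMEscan kinase panel screen.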

Row | Compound | %Inh (ASK2) | %Inh (AURKA) | %Inh (AURKB) | %Inh (AURKC) | %Inh (AXL) | %Inh (BIKE) | %Inh (BLK) | %Inh (BMPR1A) | %Inh (BMPR1B) | %Inh (BMPR2) | %Inh (BMX) | %Inh (BRAF) | %Inh (BRK) | %Inh (BRSK1) | %Inh (BRSK2) | %Inh (BTK) | %Inh (BUB1) | %Inh (CAMK1B) | %Inh (CAMK1D) | %Inh (CAMK1G)
1 | Cl.c1ccc(-c2ccc3c(Nc4ccc5[nH]ncc5c4)ccnc3c2)nc1 [GW440137] | 19% | 1% | 3% | 22% | 4% | 18% | 40% | 0% | 31% | 0% | 0% | 7% | 20% | 0% | 2% | 0% | 47% | 36% | 18% | 5%
2 | Cc1ccc(C)c(NC(=O)NC2CCN(c3ccnc(Nc4ccc(F)cc4)n3)C2)c1 (centres unmarked) [GSK1379720] | 0% | 0% | 48% | 76% | 0% | 23% | 24% | 0% | 0% | 21% | 0% | 0% | 21% | 0% | 0% | 0% | 49% | 0% | 6% | 11%
3 | Cc1occc1-c1ncc(OC[C@@H](N)Cc2c[nH]c3ccccc23)cc1-c1ccc2[nH]nc(C)c2c1.O=C(O)C(F)(F)F [GSK682037] | 7% | 0% | 0% | 53% | 35% | 90.5% | 19% | 0% | 0% | 0% | 22% | 0% | 7% | 0% | 0% | 0% | 23% | 29% | 82% | 27%
4 | COC(=O)Nc1nc2ccc(Oc3ccc(NC(=O)Nc4cc(C(F)(F)F)ccc4F)cc3)cc2n1C.Cl [GW692089] | 0% | 0% | 94.1% | 14% | 95% | 0% | 27% | 0% | 0% | 11% | 5% | 57% | 0% | 0% | 26% | 59% | 42% | 0% | 1% | 0%
5 | Cl.NC(=O)c1cccc(Nc2nccc(Nc3ccc(Oc4c(Cl)cccc4Cl)c(Cl)c3)n2)c1 [GW659009] | 0% | 0% | 17% | 43% | 5% | 56% | 45% | 100% | 0% | 0% | 0% | 6% | 76% | 0% | 0% | 36% | 17% | 0% | 2% | 0%
6 | Cc1cccc(Nc2nc(N[C@H]3CCNC3)ncc2C(N)=O)c1.Cl [GSK2197149] | 3% | 0% | 0% | 58% | 24% | 96.9% | 69% | 0% | 0% | 0% | 16% | 4% | 7% | 0% | 0% | 0% | 44% | 68% | 55% | 8%
7 | CN(C)S(=O)(=O)c1cc(-c2ccc3nccc(-c4cccc(S(N)(=O)=O)c4)c3c2)cnc1N [GSK1669921] | 5% | 8% | 0% | 17% | 10% | 22% | 18% | 0% | 0% | 3% | 21% | 30% | 11% | 12% | 0% | 0% | 0% | 0% | 25% | 7%
8 | c1ccc(-c2n[nH]cc2Nc2ccnc3ccccc23)nc1 [GW694077] | 1% | 15% | 45% | 78% | 0% | 100% | 28% | 0% | 3% | 47% | 6% | 0% | 0% | 0% | 0% | 0% | 88% | 49% | 30% | 9%
9 | c1ccc(Oc2ccc(Nc3ccnc4cc(-c5ccc(CNCCN6CCOCC6)o5)ccc34)cc2)nc1 [GW567145] | 0% | 22% | 71% | 9% | 0% | 0% | 86% | 0% | 0% | 14% | 20% | 0% | 85% | 0% | 0% | 86% | 54% | 0% | 2% | 0%
10 | CCc1ccc(-c2ccc3c(c2)-c2c(cnn2C)S(=O)(=O)N3C)cc1 | 0% | 14% | 0% | 35% | 8% | 0% | 0% | 0% | 0% | 0% | 0% | 0% | 1% | 19% | 0% | 3% | 15% | 0% | 0% | 5%
11 | Clc1ccc(-c2nn3ncccc3c2-c2ccnc(Nc3ccc4c(c3)OCCO4)n2)cc1 [GW829116] | 0% | 18% | 0% | 0% | 0% | 0% | 48% | 0% | 0% | 0% | 0% | 52% | 0% | 0% | 0% | 0% | 93.1% | 0% | 0% | 0%
12 | O=C(Nc1cccc(Oc2ccc3nc(NC(=O)C4CC4)cn3n2)c1)c1ccccc1C(F)(F)F | 0% | 89% | 92.8% | 77% | 75% | 79% | 25% | 0% | 0% | 0% | 0% | 65% | 0% | 6% | 0% | 16% | 0% | 0% | 3% | 0%
13 | CC(=O)Nc1nc2cnc(Nc3cc(NC(=O)c4cccc(C5(C#N)CC5)c4Cl)ccc3C)nc2s1 | 0% | 0% | 26% | 0% | 0% | 0% | 45% | 0% | 0% | 2% | 1% | 99.4% | 30% | 10% | 0% | 0% | 0% | 0% | 30% | 0%
14 | O=c1[nH]cc(-c2ccc(N3CCOCC3)cc2)c2sc(-c3cn[nH]c3)cc12 [GSK2276055] | 13% | 28% | 21% | 21% | 0% | 28% | 0% | 1% | 0% | 24% | 11% | 35% | 0% | 0% | 0% | 0% | 0% | 5% | 29% | 12%
15 | COc1cc(Nc2nccc(-c3c(-c4cccc(NC(=O)c5c(F)cccc5F)c4)nn4ncccc34)n2)cc(OC)c1OC [GSK327238] | 8% | 99.1% | 92.5% | 70% | 91.3% | 7% | 99.6% | 3% | 0% | 0% | 91.4% | 96% | 97.6% | 0% | 40% | 94% | 54% | 0% | 13% | 3%
16 | O=C(NC1CCN(c2ccnc(Nc3ccc(F)cc3)n2)C1)c1cc2ccccc2s1 (centres unmarked) [GSK1379716] | 9% | 4% | 24% | 53% | 19% | 26% | 62% | 0% | 0% | 0% | 22% | 0% | 25% | 18% | 9% | 0% | 64% | 9% | 17% | 0%
